Cl transport mod: modulators of human KCC2 chloride dependent transport | KCC2 cells, thallium flux FluoZin-2 fluorescence | Q9H2X9 | B-score of Tl+ flux slope (higher = more flux/activation; lower = inhibition) at 10 µM | 190,000 tested, 2.2% active;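 active = thallium flux slope and its plate-corrected score both differing from the plate sample mean at a set confidence after two filtering rounds, in either direction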;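 also: slope of fluorescence scaled to starting intensity during 10 to 20 s after thallium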
Target sequence (Q9H2X9 whole entry, looked up): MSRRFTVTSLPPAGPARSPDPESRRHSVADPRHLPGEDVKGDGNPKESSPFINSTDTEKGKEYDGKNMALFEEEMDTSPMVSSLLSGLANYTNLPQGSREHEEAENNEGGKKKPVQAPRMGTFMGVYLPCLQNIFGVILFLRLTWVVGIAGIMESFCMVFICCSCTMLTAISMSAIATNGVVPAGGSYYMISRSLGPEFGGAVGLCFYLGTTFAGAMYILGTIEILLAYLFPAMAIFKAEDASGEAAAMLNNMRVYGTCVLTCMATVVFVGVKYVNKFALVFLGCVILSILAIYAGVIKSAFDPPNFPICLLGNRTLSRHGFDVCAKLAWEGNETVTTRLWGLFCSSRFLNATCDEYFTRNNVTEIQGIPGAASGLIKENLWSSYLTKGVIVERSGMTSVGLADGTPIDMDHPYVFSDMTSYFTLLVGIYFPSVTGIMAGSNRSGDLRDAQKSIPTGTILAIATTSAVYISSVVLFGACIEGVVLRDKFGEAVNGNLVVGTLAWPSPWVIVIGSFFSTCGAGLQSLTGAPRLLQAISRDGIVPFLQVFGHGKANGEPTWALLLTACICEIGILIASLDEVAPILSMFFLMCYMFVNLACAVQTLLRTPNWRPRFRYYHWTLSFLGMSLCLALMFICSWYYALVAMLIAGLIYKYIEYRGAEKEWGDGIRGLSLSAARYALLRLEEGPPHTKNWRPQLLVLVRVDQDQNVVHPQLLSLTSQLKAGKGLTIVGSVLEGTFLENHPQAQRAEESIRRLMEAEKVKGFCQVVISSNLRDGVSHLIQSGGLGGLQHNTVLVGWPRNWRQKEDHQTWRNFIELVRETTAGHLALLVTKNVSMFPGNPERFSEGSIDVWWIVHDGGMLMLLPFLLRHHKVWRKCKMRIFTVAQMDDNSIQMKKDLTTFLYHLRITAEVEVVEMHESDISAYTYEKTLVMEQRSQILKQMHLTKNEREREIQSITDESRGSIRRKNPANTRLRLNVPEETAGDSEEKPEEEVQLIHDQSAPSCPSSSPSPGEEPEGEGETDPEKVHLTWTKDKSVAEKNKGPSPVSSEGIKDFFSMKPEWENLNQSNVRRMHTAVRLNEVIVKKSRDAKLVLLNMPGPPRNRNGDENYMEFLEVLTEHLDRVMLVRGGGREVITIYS
WT yeast gro inh: growth inhibition of WT yeast, mitochondrial fusion screen; mitochondrial fusion phenotypic screen, WT strain; inhibition, % at 10 µM; 190,000 tested, 2.1% active; in the data active = inhibition above about 58%; tested in S. cerevisiae
Calpain2 inh: calpain II (pig) inhibition | purified calpain II, fluorogenic peptide substrate, 30 min | inhibition, % at 16 µM | 220,000 tested, 0.37% active;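 active = inhibition above about 50%, limit read from the data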
ROMK mod: human ROMK K+ channel modulation, primary screen | P48048 | Tet-inducible ROMK, thallium flux fluorescence; actives lie on both sides | B-score at 10 µM | 130,000 tested, 2% active | AID 1918;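 active = signal ratio slope over the read window, or its plate-corrected B-score, at least 3 SD from the plate mean, either direction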;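 also: B-score of the F/F0 ratio slope over 7 to 12 s after thallium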
Lmaj promast: Leishmania major promastigote growth inhibition; Leishmania major promastigotes, resazurin fluorescence viability; inhibition, % at 10 µM; 200,000 tested, 9% active; AID 1063; in the data active = inhibition above about 50%;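 also: promastigotes grown with compound for 44 hours at 28 °C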
Large screens that a line does not name were inactive. An excerpt weighted towards active compounds, which were near 12% of everything screened.

CCOc1ccc(NC(=S)Nc2ccc(OCC)cc2)cc1	none
O=C(Nc1cccnc1)c1cc(-c2ccccc2)on1	ROMK mod 3.5
CCCN1C2CCCC1CC(NC(=S)Nc1cc(C)ccc1C)C2 (stereo not drawn)	Lmaj promast 90 (no result: ROMK mod)
Cn1c(N2CCOCC2)c(/C=N/OC(=O)c2cccnc2Cl)c2ccccc21	Lmaj promast 100
Clc1ccc2c(N/N=C/c3cccnc3)ccnc2c1	Lmaj promast 100.3
CNC(=S)N/N=C/c1c(C(=O)OC)cnn1-c1ccc(F)cc1F	none (no result: WT yeast gro inh, Lmaj promast)
C=CCOc1ccn(C)c(=O)n1	none (no result: WT yeast gro inh, Lmaj promast)
CC(C)C(=O)N1CCN(c2ccc(NC(=O)c3ccc([N+](=O)[O-])o3)cc2)CC1	Lmaj promast 99.1
O=S(=O)(c1ccc2nc(COc3ccc(Cl)cc3Cl)[nH]c2c1)N1CCOCC1	none (no result: ROMK mod)
CCOC(=O)C1CCN(c2c(NCc3ccc(C(=O)N(C)Cc4ccccc4)cc3)c(=O)c2=O)CC1	none
CS(=O)(=O)N(Cc1ccccc1)c1ccc(C(=O)Nc2cccnc2)cc1	none
Oc1ccccc1C1CC(c2cccs2)=NC(c2ccc(Cl)cc2)N1 (stereo not drawn)	WT yeast gro inh 73
O=C(CCCCCC(=O)N(CCO)CCO)N(CCO)CCO	none
CC(C)(C)C(=O)Nc1ccc(C(=O)N/N=C/c2ccccc2OC(=O)c2ccc(Cl)cc2)cc1	Lmaj promast 55
CCC(c1nnnn1C1CCCCC1)N(Cc1ccco1)Cc1cc2ccc(OC)cc2[nH]c1=O (stereo not drawn)	Lmaj promast 74 (no result: ROMK mod)
CN(C)S(=O)(=O)c1cccc(NC(=O)CSc2nc3ccccc3n2-c2ccccc2)c1	none
CCCn1c(=O)c2ccccc2n2c(Sc3nnnn3-c3ccccc3)nnc12	none (no result: ROMK mod)
Cc1cc(C(=O)N/N=C/c2ccc[nH]2)no1	none
CCCCOP(=O)(c1ccc(N(C)C)cc1)C(Nc1ccccc1)c1ccccc1 (stereo not drawn)	WT yeast gro inh 81
Brc1ccc(C2=CC(c3ccco3)n3nnnc3N2)cc1 (stereo not drawn)	none (no result: WT yeast gro inh, Lmaj promast)
O=C(/C=C/c1ccco1)N(c1ccccn1)c1ccccn1	none
CN1CCN(C(=S)c2ccc(N(C)C)cc2)CC1	Lmaj promast 94 (no result: ROMK mod)
O=C(O)c1cc(-c2ccc(/C=N/NC(=S)Nc3ccccc3)o2)ccc1Cl	none
C=CCSc1nnc(-c2ccccc2NC(=O)CC)c(=O)[nH]1	none (no result: ROMK mod)
CCN(CC)CC(=O)Nc1ccc2c(c1)Nc1ccccc1CC2	Lmaj promast 52.4 (no result: Cl transport mod)
CCn1c(=S)sc2nc(C)sc21	none (no result: WT yeast gro inh, Calpain2 inh, ROMK mod)
O=C(Cn1nnc(-c2ccc(CN3CCOCC3)cc2)n1)N(c1ccccc1)c1ccccc1	Lmaj promast 70 (no result: ROMK mod)
CC12CC3CC(C)(C1)CC(C(=O)NC(=S)N1CCOCC1)(C3)C2	Cl transport mod 5 (no result: ROMK mod)
NC(N)=Nc1nc(-c2ccccc2)c2ccccc2n1	Lmaj promast 98
CCOC(=O)C1C(=O)NC(SCC(N)=O)=C(C#N)C1c1ccccc1OCC (stereo not drawn)	none (no result: ROMK mod)
O=C(c1ccncc1)N1c2ccccc2Sc2ccccc21	none
Cc1ccc2cc3cc(C(=O)NCCCN4CCCCCC4)oc3nc2c1	Lmaj promast 96.6 (no result: ROMK mod)
CCOC(=O)Cn1nnnc1CN1CCN(c2ccc(OC)cc2)CC1	none
Cc1cc(Br)ccc1OCCCCNCCO	Lmaj promast 85.6 (no result: ROMK mod)
O=C(NCCCO)c1ccc(CSc2nc3ccccc3c(=O)[nH]2)cc1	none (no result: WT yeast gro inh, Lmaj promast)
CCn1ccc(C(=O)Nc2ccccc2Cl)n1	none
COC(=O)c1ccc(CSc2nnc(-c3c[nH]c4ccccc34)n2-c2ccccc2)cc1	none (no result: ROMK mod)
Clc1ccc(OCCSc2ncccn2)c2ccccc12	none (no result: ROMK mod)
CC1CC(C)CN(C(=O)C2CCC(CNc3c(N4CCCCC4)c(=O)c3=O)CC2)C1 (stereo not drawn)	none (no result: WT yeast gro inh, Lmaj promast)
Cc1ccc(Nc2ccc(C(=O)NCCc3ccccc3)cn2)cc1	none
Cc1cc(OCC(=O)Nc2ccncc2)c(C)cc1Br	WT yeast gro inh 60
CC1(C)CSC(=NCCc2ccccc2)N1C(=O)c1ccc(C#N)cc1	Lmaj promast 92 (no result: ROMK mod)
O=C(CCCc1ccccc1)Nc1ccccn1	none
O=c1[nH]c(=O)n(Cc2ccco2)c2c1C(C(F)(F)F)(C(F)(F)F)N=C(CCC1CCCCC1)N2	none (no result: ROMK mod)
Cc1[nH]n(-c2ccccc2)c(=O)c1N=Nc1nccs1	Cl transport mod 25.3, ROMK mod 12.7, Lmaj promast 96.2
COC(=O)C1CCN(Cc2ccc(C)cc2)CC1	Lmaj promast 91 (no result: ROMK mod)
CC(C)(C)N=C1NN=C(c2ccc(Cl)cc2)CS1	none (no result: WT yeast gro inh, Lmaj promast)
C=CCN1C2CCCC1CC(NC(=S)Nc1ccc(Cl)cc1)C2 (stereo not drawn)	Lmaj promast 96 (no result: Cl transport mod)
Oc1ccc(C2C=C(c3ccc(F)cc3)Nc3ncnn32)cc1 (stereo not drawn)	none (no result: WT yeast gro inh, ROMK mod, Lmaj promast)
COc1cc(NC(=O)c2ccco2)c(OC)cc1NC(=O)Nc1ccccc1Cl	Lmaj promast 72.1
CCN(CC)CCNC(=O)c1c(C)n(-c2ccccc2)c2cc(Br)c(OC)cc12	Lmaj promast 101 (no result: ROMK mod)
Cc1nc(Cl)c(S(N)(=O)=O)c(C)c1Cl	none
COc1cc(C(=O)Oc2ccccc2/C=N/NC(=O)c2ccc(C)cc2)cc(OC)c1OC	Lmaj promast 76 (no result: Cl transport mod, ROMK mod)
CC(C)N1CCC(=NNc2ccc(S(=O)(=O)N3CCOCC3)cc2[N+](=O)[O-])CC1	Lmaj promast 99.4 (no result: ROMK mod)
CCOC(=O)c1sc(C)c2c(=O)n(Cc3ccc(Cl)cc3)c(C)nc12	none (no result: ROMK mod)
Cc1ncc(S(=O)(=O)c2ccccc2)c(-c2ccccc2Cl)n1	none
CCC(C)(C)n1nnnc1C(c1ccc(C)cc1)N1CCC(C)CC1 (stereo not drawn)	Lmaj promast 62 (no result: ROMK mod)
COc1cc(/C=N/NC(=O)CC23CC4CC(CC(C4)C2)C3)cc(Br)c1OCC(=O)N(C)C	Lmaj promast 93 (no result: ROMK mod)
O=c1cc2c(nn1Cc1ccccc1Cl)-c1ccccc1CC2	WT yeast gro inh 69 (no result: Cl transport mod)
NS(=O)(=O)c1ccc(-c2ccc(/C=N/NC(=O)c3ccccc3O)o2)cc1	none (no result: WT yeast gro inh, Lmaj promast)
Cc1cc(C)cc(NC(=O)c2ccc([N+](=O)[O-])o2)c1	WT yeast gro inh 78, Lmaj promast 100
S=c1[nH]nc(-c2cc3ccccc3o2)n1Cc1ccccc1	Cl transport mod 27.7, WT yeast gro inh 65.4
COc1cc(CN2CCC(C(=O)N3CCN(c4ccccc4F)CC3)CC2)ccc1O	Lmaj promast 62.8 (no result: Cl transport mod)
C=CCN(c1ccc(C(=O)Nc2ccc(C)c(C)c2)cc1)S(C)(=O)=O	Lmaj promast 55
